The values below come from PubChem BioAssay (Tox21).

Inconclusive results are not listed. Where a call stands in place of a potency, no number is given. The source holds several records for some structures; these can differ, active in one and inactive in another. Active and inactive are the calls of the source. The call rests on the fitted dose curve.
Potency means the concentration at half of the fitted maximal effect.

This experiment in a line: qHTS assay to identify small molecule agonists of the hypoxia (HIF-1) signaling pathway - cell viability counter screen (AID 1224844). Further: nearly all actives have a fitted effect of over 50% in size. The settings on record: HRE-bla ME-180 viability, CellTiter-Glo luminescence, 17 h; series mostly up to 76.8 µM. From the text:
National Center for Advancing Translational Sciences [NCATS]
NIH Chemical Genomics Center [NCGC]
U.S. Environmental Protection Agency [EPA]
National Institutes of Environmental Health Sciences [NIEHS]
National Toxicology Program [NTP]
U.S. Food and Drug Administration [FDA]
Hypoxia-inducible factor-1 (HIF-1) is the major hypoxia-regulated transcription factor that controls cellular responses to low oxygen concentration. HIF-1 is composed of two subunits: hypoxia responsive HIF-1-alpha and constitutively expressed HIF-1-beta, which is also known as aryl hydrocarbon receptor nuclear translocator. During hypoxic conditions, HIF-1-alpha heterodimerizes with HIF-1-beta and translocates into the nucleus where the HIF-1 complex binds to the hypoxia-response element (HRE) and activates expression of target genes such as VEGF (vascular endothelial growth factor). The HIF-1 pathway is essential to normal growth and development, and is involved in the pathophysiology of cancer, inflammation, and ischemia.
Using a beta-lactamase reporter-gene under control of the hypoxia response element, a cell-based assay [CellSensor(TM) HRE-bla ME-180 from Life Technologies, Carlsbad, CA] was used to measure hypoxia-induced signaling. Tox21 10K library compounds were measured for their ability to induce the reporter gene activity. The cytotoxicity of the Tox21 compound library against HRE-bla ME-180 cell line was tested in parallel by measuring cell viability using CellTiter-Glo assay (Promega, Madison, WI) in the same assay wells.
Tox21 Assay Protocol Summary:
HRE-bla ME-180 cells were dispensed at 2,000 cells per well in 6 uL of assay medium containing 0.5% dialyzed FBS into black wall/clear-bottom 1536-well plates using a Multidrop Combi (Thermo Scientific, Waltham, MA) dispenser. After the assay plates were incubated at 37C and 5% CO2 for 5 hrs, 23 nL of compounds dissolved in DMSO, positive controls or DMSO only was transferred to each well of the assay plate using a Pintool station (Kalypsys, San Diego, CA). The assay plates were incubated at 37C and 5% CO2 for 17 hrs. One uL of LiveBLAzerTM B/G FRET substrate (CCF4-AM) (Life Technologies) was added to each well using a Flying Reagent Dispenser (FRD, Aurora Discovery, San Diego, CA). After 2 hr incubation at room temperature, fluorescence intensity (405 nm excitation, 460 nm and 530 nm emissions) was measured using an Envision plate reader (PerkinElmer, Shelton, CT). For cytotoxicity, 4 ul/well of CellTiter-Glo reagent was added into the assay plates using an FRD. After 30 min incubation at room temperature, the luminescence intensity was measured using a ViewLux plate reader (PerkinElmer).
(qHTS replaces the single test concentration by a dilution series.)
For the compound `Cc1c(C)c([N+](=O)[O-])c(C(C)(C)C)c([N+](=O)[O-])c1C`, the Potency result was “inactive”.

Regarding `O=C1CCc2cc(OCCCCc3nnnn3C3CCCCC3)ccc2N1`, the Potency result was “inactive”.

Regarding `CCC(CC)C(C)CCOC(C)=O` (stereo not given), the Potency result was “inactive”. On the same count and under the same terms, the entry for `Cc1cc(-n2nc3ccc(Cl)cc3n2)c(O)c(C(C)(C)C)c1` is “inactive”; for `CC(CCc1ccccc1)NCC(O)c1ccc(O)c(C(N)=O)c1` (stereo not given) it is “inactive”; for `CC(C)CCCCCOC(=O)CCS` it is “inactive”. Turning to `CCCC(=O)OC(C)(C)Cc1ccccc1`, the Potency entry was “inactive”.

For the compound `CCO[Si](OCC)(OCC)OCC`, the Potency result was “inactive”.

As to `CCCC1CCC(=O)CC1`, the Potency entry was “inactive”. With `CC(C)(C)CC(C)(C)c1ccc(Nc2ccc(C(C)(C)CC(C)(C)C)cc2)cc1`, the activity change, negative = cytotoxicity is 0.53% [at 6.97 µM] (inactive). For `CCCCCCCC`, the Potency entry was “inactive”. The same measure, in the same setting: the entry for `C=Cc1ccccc1C=C` is “inactive”; for `C=CC(=O)Nc1cc2c(Nc3ccc(F)c(Cl)c3)ncnc2cc1OCCCN1CCOCC1` it is 23.9 µM (active); for `Clc1sc(Cl)c(Cl)c1Cl` it is “inactive”. Same read-out and setting: the entry for `COc1cc(C)ccc1O` is “inactive”.

As for `CCC(C)[O-].CCC(C)[O-].CCOC(=O)/C=C(/C)[O-].[Al+3]`, the Potency entry was “inactive”.

Regarding `O=c1[nH]c(=O)n([C@H]2C[C@H](O)[C@@H](CO)O2)cc1F`, the Potency result is “inactive”. Take `CC(C)(C)c1ccc(C(O)CCCN2CCC(C(O)(c3ccccc3)c3ccccc3)CC2)cc1` (stereo not given): the Potency is 21.3 µM (active). For the compound `OC[C@@H](O)[C@@H](O)CO`, the Potency entry is “inactive”. Take `FC(F)(F)c1cccc(Cl)c1`: the Potency result was “inactive”. Take `CC(=O)c1ccc(C(C)=O)cc1`: the Potency entry is “inactive”. Still for that read-out and setting: the same measure for `CC1=CCC(=C(C)C)CC1`: “inactive”. `O=C1CCCCCCCCCCCCCCCO1`: the Potency result is “inactive”. In the case of `O=C(O)CN(CCN(CC(=O)O)CC(=O)O)CC(=O)O`, the activity change, negative = cytotoxicity is -5.67% [at 2.72 µM] (inactive). As to `S=C([S-])NCCNC(=S)[S-].S=C([S-])NCCNC(=S)[S-].[Mn+2].[Zn+2]`, the Potency entry is “inactive”.

Consider `Cc1ccc(N/N=c2\c(=O)cc/c(=N\Nc3ccc(S(=O)(=O)O)cc3)c2=O)c(C)c1`, for which the Potency entry is “inactive”. As for `[Cl][Pt-2]([Cl])([Cl])[Cl]`, the Potency result is “inactive”. Consider `COc1cccc2c1C(=O)c1c(O)c3c(c(O)c1C2=O)C[C@@](O)(C(C)=O)C[C@@H]3O[C@H]1C[C@H](N)[C@H](O)[C@H](C)O1`, for which the Potency was 553 nM (active) and inactive. Still for that read-out and setting: the same measure for `COc1ccc2cc1Oc1ccc(cc1)C[C@H]1c3c(cc4c(c3Oc3cc5c(cc3OC)CCN(C)[C@@H]5C2)OCO4)CCN1C`: “inactive”; for `CN(C)C(=O)COC(=O)Cc1ccc(OC(=O)c2ccc(N=C(N)N)cc2)cc1`: “inactive”; for `O=C(O)Cc1ccccc1Nc1c(Cl)cccc1Cl`: “inactive”. As for `O=S(=O)(O)c1ccc(N=Nc2c(O)ccc3ccccc23)cc1`, the Potency was 12.3 µM (active). As for `CCCCCCCC/C=C\CCCCCCCCN`, the Potency result is “inactive”. On the same count and under the same terms, the same measure for `NC(=S)NC(N)=S`: “inactive”; for `COc1ccc2c(c1)c(CC(=O)OC/C=C(\C)CC/C=C(\C)CCC=C(C)C)c(C)n2C(=O)c1ccc(Cl)cc1`: “inactive”; for `CCOc1ccc2ccccc2c1C(=O)N[C@@H]1C(=O)N2[C@@H]1SC(C)(C)[C@@H]2C(=O)O`: “inactive”.

In the case of `Oc1cc(Cl)cc(Cl)c1Cl`, the Potency result is “inactive”. On the same count and under the same terms, the entry for `CCOC(=O)c1ccc(C2CCC(NC[C@H](O)COc3ccc(O)c(NS(C)(=O)=O)c3)CC2)cc1` (stereo not given in full) is “inactive”; for `Cc1c(C)c2c(c(C)c1O)CC[C@@](C)(CCC[C@H](C)CCC[C@H](C)CCCC(C)C)O2` it is “inactive”. With `CC(=O)OCC=C(C)C`, the Potency entry is “inactive”.
